Bioassay records from PubChem BioAssay.
DT40 TDP1 CPT = growth inhibition of DT40 Tdp1-/-;hTDP1 cells with camptothecin (screen for TDP1 inhibitors); chicken DT40 Tdp1-/-;hTDP1 cells + 20 nM CPT, ATP luminescence, 48 h; 420,000 compounds, 12% hits; AID 686979; Potency, µM (series often up to 46.2 µM), inactives show at the highest dose activity change, negative = growth inhibition, actives largely listed as inhibitors; further: potency means the concentration at half of the fitted maximal effect; on the % scale 0 is the no-effect control and ±100 the full control effect; nearly all actives have a fitted effect of over 55% in size
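Chicken DT40 Tdp1-/- cells complemented with human TDP1, 400 cells/well, exposed to compounds plus 20 nM camptothecin for at least 48 h at 37 C; viability read as ATP content by CellTiter-Glo luminescence.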
IL-1B inflam inh = inflammasome signaling inhibition, IL-1 beta readout | THP-1 LPS/ATP IL-1B secretion, AlphaLISA, 16 h; hits give low values | activity change, % at 57.5 µM | 360,000 compounds, 4.7% hits | AID 743279; in the data active means activity change below about -50%; inconclusive means mostly about -30% to -49%; further: on the % scale 0 is the no-effect control and ±100 the full control effect
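THP-1 cells pretreated 1 hr with compounds (up to 57.5 uM final), then stimulated with LPS (250 ng/mL final) plus ATP (1.25 mM final); secreted IL-1B measured by AlphaLISA after 16 hr, decreased signal indicating inhibition.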
HepG2 viability = HepG2 cytotoxicity, counter-screen for TGF-b inhibitors; Potency, µM (top dose mostly 46.1 µM), for inactives: at the top dose activity change, negative = cytotoxicity, most hits filed as cytotoxic; 410,000 compounds, 0.76% hits; HepG2 CAGA-GFP viability, ATP luminescence, 18 h; AID 588856; further: potency means the concentration at half of the fitted maximal effect
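HepG2 CAGA-GFP cells (1000/well, DMEM with 1% FBS) received compound, then TGF-beta at 500 pg/mL final, and were incubated 18 hours at 37 degrees C. Viability was read by CellTiter-Glo luminescence. Media-only wells were set as complete cell-killing and DMSO as no toxicity.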
DT40 TDP1 no CPT = qHTS for Inhibitors of human tyrosyl-DNA phosphodiesterase 1 (TDP1): qHTS in cells in absence of CPT; DT40 Tdp1-/- hTDP1 cells, no CPT, ATP luminescence, 48 h; 420,000 compounds, 15% hits; Potency, µM (highest dose often 46.2 µM), inactives show at the top dose activity change, negative = growth inhibition, actives largely listed as inhibitors; further: potency means the concentration at half of the fitted maximal effect; on the % scale 0 is the no-effect control and ±100 the full control effect; nearly all actives have a fitted effect of over 55% in size
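DT40 Tdp1-/-;hTDP1 cells, no CPT (DMSO vehicle only), 400 cells/well; compounds pin-transferred; ≥48 hr, 37 °C; CellTiter-Glo 30 min RT dark, luminescence read.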
TDP1 inh = inhibitors of human tyrosyl-DNA phosphodiesterase TDP1. 350,000 compounds, 0.28% hits. recombinant TDP1, AlphaScreen DNA substrate cleavage. Q9NUW8. Potency, µM (series often up to 130 µM), without a hit: at the top dose activity change, negative = inhibition, hits mostly inhibitors; further: potency means the concentration at half of the fitted maximal effect; on the % scale 0 is the no-effect control and ±100 the full control effect; nearly all actives have a fitted effect of over 40% in size
Target sequence (Q9NUW8 whole entry, looked up): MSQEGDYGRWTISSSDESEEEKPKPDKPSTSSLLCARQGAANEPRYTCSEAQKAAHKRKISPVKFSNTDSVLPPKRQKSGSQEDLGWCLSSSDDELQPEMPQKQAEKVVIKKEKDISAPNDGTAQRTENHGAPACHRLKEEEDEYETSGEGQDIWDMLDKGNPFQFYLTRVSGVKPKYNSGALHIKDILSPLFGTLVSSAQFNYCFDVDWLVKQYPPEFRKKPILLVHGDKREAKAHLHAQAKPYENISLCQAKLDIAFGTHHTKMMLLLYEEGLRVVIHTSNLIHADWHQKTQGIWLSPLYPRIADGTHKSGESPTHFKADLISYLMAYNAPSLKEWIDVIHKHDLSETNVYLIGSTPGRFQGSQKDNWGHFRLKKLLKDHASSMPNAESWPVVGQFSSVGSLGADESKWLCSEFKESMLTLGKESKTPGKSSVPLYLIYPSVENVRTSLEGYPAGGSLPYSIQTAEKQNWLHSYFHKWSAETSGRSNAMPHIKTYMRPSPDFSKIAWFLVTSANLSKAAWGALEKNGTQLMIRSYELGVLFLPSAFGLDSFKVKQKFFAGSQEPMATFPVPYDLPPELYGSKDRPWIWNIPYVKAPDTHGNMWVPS
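Steps: enzyme plus compound, 15 min RT; add biotin/phosphotyrosine-FITC oligonucleotide (15 nM final), react 5 min; add donor/acceptor beads (10 ug/ml final), 10 min; read AlphaScreen. Tdp1 at 1 nM final.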
TGFb SMAD3 inh = TGF-b pathway inhibition. 410,000 compounds, 1.2% hits. AID 588855. HepG2 CAGA-GFP TGF-b/SMAD3 reporter, GFP fluorescence, 18 h; TGF-beta stimulated, 500 pg/mL final. Potency, µM (doses to about 46.1 µM), for the others: at the highest dose activity, negative = inhibition, hits mostly inhibitors; further: potency means the concentration at half of the fitted maximal effect; on the % scale 0 is the no-effect control and ±100 the full control effect; nearly all actives have a fitted effect of over 65% in size
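TGF-beta reporter screen: HEPG2 CAGA-GFP, 1% FBS, 500 pg/mL TGF-beta final, 18 h; per-cell GFP summed per well; curves fitted and categorized by class.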
Active calls of the source: *; i = inactive; ? = inconclusive; / = not tested or not shown; ! = not active in a repeat; [ ] = remark or other dose. In the library only some 18% were active in any assay of this set; here they are far more common. Unless noted, the call rests on the fitted dose curve; in most records, active means well fitted curve in the direction sought with a large enough effect; inconclusive means small, poorly fitted or top-dose-only effect, or another doubt; inactive means no such curve, though single readings can be large; an effect the other way counts as inactive or inconclusive.

SMILES	DT40 TDP1 CPT	IL-1B inflam inh	HepG2 viability	DT40 TDP1 no CPT	TDP1 inh	TGFb SMAD3 inh
COc1cc(CNCCc2c[nH]c3ccccc23)cc(OC)c1	?	-80*	-44%	23µM*	/	-20%
O=C(COC(=O)Cc1ccccc1)NNC(=O)c1ccc([N+](=O)[O-])cc1	-13%	10	-73%	12%	0%	0%
CC(C)(O)C(Cl)(Cl)Cl	?	/	/	?	5%	/
CC(=O)N1c2ccc(S(=O)(=O)NCC3CCC(C(=O)Nc4cc(C)cc(C)c4)CC3)cc2CC1C (stereo unspecified)	21µM*	/	-22%	16µM*	5%	-23%
CN(C)c1ccc(CN2CCc3nc(N4CCN(c5ccccn5)CC4)ncc3C2)cc1	21µM*	/	-32%	21µM*	16%	8.9µM*
O=C1NCN(c2ccccc2)C12CCN(C(c1ccccc1OC(F)(F)F)c1nnnn1Cc1ccccc1)CC2 (stereo unspecified)	?	0	-46%	-86%	/	?
Cc1ccc(-c2nc3c(=O)n(C)c(=O)nc-3n(C)n2)cc1	0.63µM*	/	1µM*	0.5µM*	3%	0.79µM*
Cc1ncc(CNC(=O)N(CCCl)N=O)c(N)n1	21µM*!	3	18%	?	5%[56.1 µM]	8%
C[C@H]1CN(C2CCC(C#N)(c3ccc(F)cc3)CC2)CC[C@@]1(C(=O)O)c1ccccc1 (stereo partly specified)	/	/	/	/	2%[56.1 µM]	/
COc1ccc(Cl)cc1NC(=O)C1CCN(c2nnc(C)c3c(C)n(-c4ccccc4)nc23)CC1	18µM*	/	-26%	15µM*	3%	?
O=[N+]([O-])OC1CO[C@H]2C(O[N+](=O)[O-])COC12 (stereo partly specified)	/	/	/	/	4%	/
CCCCCCn1c(=O)c(C(=O)Nc2nc(CC(=O)OCC)cs2)c(O)c2ccccc21	3.7µM*	3	-5%	3.7µM*	5%	-1%
COC(=O)[C@@]12CCCCN1[C@H](c1ccc(-c3ccc(Cl)c(Cl)c3)c(OC)c1)[C@H]1C(=O)N(C)C(=O)[C@H]12	18µM*	2	3%	16µM*	2%	15%
CCOc1cccc(CC(=O)NCc2ccc3c(c2)CCN3C(=O)c2cccc(C)c2)c1OCC	21µM*	/	-12%	21µM*	4%	?
CCCCC/C=C\C/C=C\C/C=C\C/C=C\CCCC(=O)NC1CC1	/	/	/	/	-7%	/
CC1=Nc2ccccc2/C1=C/c1c(O)n(C)c(=O)[nH]c1=O	?	-103*	7%	?	/	?
CN1CCC(c2c[nH]c3ccccc23)C1 (stereo unspecified)	-12%	?	-9%	?	/	-2%
CC(=O)c1ccc(N2CCN(S(=O)(=O)c3cc(-c4onc(C)c4C)ccc3C)CC2)cc1	8.2µM*	/	-21%	9.2µM*	3%	?
CCOC(=O)[C@]12Cc3cc(OC)c(OC)cc3[C@H]1N(Cc1ccccc1)C(=O)c1ccccc12	?	-5	-18%	14µM*	/	-3%
COc1ccc2cc1Oc1ccc(cc1)C[C@H]1c3cc(c(OC)cc3CCN1C)Oc1c(OC)c(OC)cc3c1[C@H](C2)N(C)CC3	5µM*!	-96*	-60%	11µM*!	11%	?
CC(C)[C@H](NC(=O)[C@H](CC(=O)O)NC(=O)[C@H](Cc1ccccc1)NC(=O)[C@@H](C)NC(=O)[C@@H](N)Cc1ccc(O)cc1)C(=O)N[C@H](C(=O)NCC(N)=O)C(C)C	/	/	/	/	6%	/
CCCCCC(=O)N[C@@H](c1ccccc1)[C@@H](O)C(=O)O[C@H]1C[C@@]2(O)[C@@H](OC(=O)c3ccccc3)C3[C@](C)(C(=O)[C@H](O)C(=C1C)C2(C)C)[C@@H](OC1OCC(O)C(O)C1O)C[C@H]1OC[C@@]31OC(C)=O (stereo partly specified)	1.2µM*	44	1%	0.58µM*	/	-10%
NC1CCCC[C@H]1N (stereo partly specified)	/	/	/	/	8%	/
Cc1c(C(=O)O)cc(-c2ccccc2)n1Cc1ccccc1	5%	0	-1%	-3%	/	2%
CC(Cc1ccsc1)NCc1cn[nH]c1-c1ccc(F)cc1F (stereo unspecified)	?	-54*	-4%	?	0%	-10%
SMILES	DT40 TDP1 CPT	IL-1B inflam inh	HepG2 viability	DT40 TDP1 no CPT	TDP1 inh	TGFb SMAD3 inh
Cc1ccccc1-n1c(O)c(/C=C2/C(c3ccccc3)=Nc3ccccc32)c(=O)[nH]c1=O	4.6µM*	?	-42%	4.6µM*	8%	25µM*
CCCCOC(=O)COc1cc(C)cc2oc(=O)c3c(c12)CCC3	4%	-8	-5%	-13%	-2%	23%
c1cnc(OCCN2CC2)cn1	8.2µM*	-2	-10%	13µM*	/	-16%
O=C(Cc1ccccc1)N1CCN(Cc2ccc(Cl)cc2)CC1	?	7	-2%	?	/	-13%
O=C1NC(=O)C(=Cc2ccsc2)C(=O)N1	5%	-4	-9%	2%	-3%	-10%
Cn1c(O)c(C(=Nc2ccccc2)SCc2ccc(Cl)cc2)c(=O)n(C)c1=O	4.6µM*	15	-54%	3.3µM*	/	?
